PME-1 primary = PME-1 inhibitors via competitive probe labeling, primary screen, biochemical, fluorescence polarization, FP-Rh probe, HTS | Protein phosphatase methylesterase 1 (Homo sapiens), Q9Y570 | recombinant PME-1 | inhibition, % at 5.9 µM | 320,000 tested, 0.53% active | AID 2130, 2009;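 active means inhibition above the campaign mean of all compounds plus 3 SD, cut at about 26% in these data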;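 further: competitive labeling of PME-1 active site by serine hydrolase directed probe; 0% = PME-1 with DMSO and 100% = wells lacking PME-1 enzyme; inhibitors block probe labeling so polarization falls and inhibition rises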
PAD4 FP inh = human PAD4 inhibitors, primary screen, biochemical, fluorescence polarization, 1536-well format. 330,000 tested, 0.41% active. inhibition, % at 6.36 µM. recombinant PAD4, RCA probe fluorescence polarization. AID 485272, 2010;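 active means percent inhibition above a cutoff equal to the mean of all tested compounds plus 3 SD, cut at about 15% in these data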;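 further: 0% = PAD4 with RCA probe and DMSO and 100% = probe without PAD4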
Fam108B counter = mouse Fam108B serine hydrolase inhibitors, primary screen, counter-screen for RBBP9 inhibitor project, biochemical, fluorescence polarization; inhibition, % at 9.51 µM; recombinant Fam108B, FP-Rh probe fluorescence polarization; 300,000 tested, 0.33% active;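 active means inhibition above the screen mean inhibition plus 3 SD, computed separately per campaign, cut at about 18% in these data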;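 further: inhibitors lower polarization as less probe binds the enzyme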
LYPLA1 counter = LYPLA1 inhibitors, primary screen, counter-screen for PME1 inhibitor project, biochemical, fluorescence polarization, FP-Rh probe ABPP | recombinant LYPLA1 | inhibition, % at 5.9 µM | 320,000 tested, 0.16% active;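 active means inhibition above the mean of all tested compounds plus 3 SD, set per campaign, cut at about 14% in these data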;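 further: inhibitors block serine hydrolase probe labeling of LYPLA1 so polarization falls; 0% = enzyme with DMSO and 100% = wells lacking LYPLA1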
Target sequence (O75608 whole entry, looked up): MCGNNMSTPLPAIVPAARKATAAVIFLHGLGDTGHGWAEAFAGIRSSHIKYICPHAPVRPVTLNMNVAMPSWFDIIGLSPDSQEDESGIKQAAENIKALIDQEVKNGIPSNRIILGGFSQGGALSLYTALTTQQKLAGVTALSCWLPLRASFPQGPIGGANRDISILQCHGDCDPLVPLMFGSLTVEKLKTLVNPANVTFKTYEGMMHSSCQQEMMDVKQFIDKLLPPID
GSTO1 inh = inhibitors of recombinant GSTO1, primary screen, counter-screen for RBBP9 inhibitor project, biochemical, fluorescence polarization; Glutathione S-transferase omega-1 (Homo sapiens), P78417; activity-based probe fluorescence polarization; inhibition, % at 5.96 µM; 300,000 tested, 1.1% active; AID 1974, 2009;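 active means inhibition above the campaign mean inhibition plus 3 SD, cut at about 35% in these data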;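 further: 0% = GSTO1-1 with DMSO and 100% = wells lacking GSTO1-1 enzyme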
Target sequence (P78417 whole entry, looked up): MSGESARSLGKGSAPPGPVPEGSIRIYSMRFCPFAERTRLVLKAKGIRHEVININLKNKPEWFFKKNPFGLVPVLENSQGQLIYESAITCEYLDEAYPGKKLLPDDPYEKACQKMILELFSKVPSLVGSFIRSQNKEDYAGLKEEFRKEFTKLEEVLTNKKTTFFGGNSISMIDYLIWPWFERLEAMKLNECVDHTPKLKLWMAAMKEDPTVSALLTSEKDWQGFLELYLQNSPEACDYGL
LYPLA2 inh = LYPLA2 inhibitors, primary screen, counter-screen for PME1 inhibitor project, biochemical, fluorescence polarization, FP-Rh probe ABPP | Acyl-protein thioesterase 2 (Homo sapiens), O95372 | recombinant LYPLA2 | inhibition, % at 5.9 µM | 320,000 tested, 0.38% active;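 active means inhibition above the screen-wide mean plus 3 SD, limit set per campaign, cut at about 26% in these data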;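 further: 0% = LYPLA2 with DMSO and 100% = wells lacking LYPLA2 enzyme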
Target sequence (O95372 whole entry, looked up): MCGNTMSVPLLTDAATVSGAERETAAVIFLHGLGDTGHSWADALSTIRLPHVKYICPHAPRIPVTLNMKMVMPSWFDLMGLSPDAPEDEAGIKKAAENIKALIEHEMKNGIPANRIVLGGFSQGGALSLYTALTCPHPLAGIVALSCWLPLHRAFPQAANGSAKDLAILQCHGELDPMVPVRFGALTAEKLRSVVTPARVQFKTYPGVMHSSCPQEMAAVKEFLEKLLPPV
Fam108b inh conf = mouse Fam108b serine hydrolase inhibitors, confirmation, counter-screen for RBBP9 inhibitor project, biochemical, fluorescence polarization, triplicate | AID 1978, 2009 | inhibition, % at 9.51 µM | shares compounds with Fam108B counter | 930 tested, 44% active | recombinant Fam108b, FP-Rh probe fluorescence polarization;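 active means inhibition above a limit from the primary screen, the mean over all compounds plus 3 SD, cut at about 19% in these data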;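 further: 0% = median of active Fam108b wells and 100% = catalytically dead S170A mutant; inhibitors free the probe so polarization falls as inhibition rises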
Fam108b inh = inhibition of mouse Fam108b by HTS hits, late-stage follow-up, biochemical, gel-based ABPP, soluble recombinant form | shares compounds with Fam108B counter | fluorophosphonate probe | inhibition, % at 20 µM | 260 tested, 44% active | AID 588649, 2011; in the data active means inhibition above about 40%
GSTO1 confirm = GSTO1 inhibitor hit confirmation, counter-screen for RBBP9 inhibitor project, biochemical, fluorescence polarization, triplicate | shares compounds with GSTO1 inh | recombinant GSTO1, probe fluorescence polarization | inhibition, % at 5.96 µM | 2,400 tested, 54% active;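 active means inhibition above the primary screen's cutoff, its mean inhibition plus 3 SD, cut at about 35% in these data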;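 further: loss of polarization as inhibitors block binding of rhodamine sulfonate ester activity probe; 0% = GSTO1 with DMSO and 100% = wells lacking GSTO1 enzyme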
GSTO1 ABPP inh = inhibitors of purified human GSTO1, late-stage follow-up, biochemical, gel ABPP, SE-Rh probe, percent inhibition; shares compounds with GSTO1 inh; recombinant GSTO1, gel ABPP SE-Rh probe fluorescence; inhibition, % at 1 µM; 130 tested, 30% active; AID 463110, 2010;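 active means inhibition of the enzyme GSTO1 above about 75%, limit read from the data; inactive means inhibition below that limit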
LYPLA1 confirm = LYPLA1 inhibitors, retest, confirmation, counter-screen for PME1 inhibitor project, biochemical, fluorescence polarization, FP-Rh probe ABPP; shares compounds with LYPLA1 counter; recombinant LYPLA1; inhibition, % at 5.9 µM; 480 tested, 69% active;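 active means mean inhibition across replicates above the hit cutoff set in the primary screen, cut at about 15% in these data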;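 further: loss of FP-Rh probe labeling of LYPLA1 seen as lower polarization; 0% = LYPLA1 with DMSO and 100% = wells lacking LYPLA1 enzyme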
LYPLA2 conf = LYPLA2 inhibitors, retest, confirmation, counter-screen for PME1 inhibitor project, biochemical, fluorescence polarization, FP-Rh probe ABPP; shares compounds with LYPLA2 inh; recombinant LYPLA2; inhibition, % at 5.9 µM; 1,100 tested, 72% active; AID 2232, 2010;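 active means mean inhibition across replicates above the hit cutoff set in the primary screen, cut at about 26% in these data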;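 further: blocked labeling of the enzyme by serine hydrolase FP-Rh probe lowers polarization; 0% = enzyme with DMSO and 100% = wells lacking LYPLA2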
PAD4 confirm = human PAD4 inhibitors, confirmation, biochemical, fluorescence polarization. recombinant PAD4, RCA probe fluorescence polarization. AID 488796, 2010. 1,200 tested, 28% active. inhibition, % at 6.36 µM. shares compounds with PAD4 FP inh;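 active means mean inhibition across replicates above the hit cutoff set by the earlier primary screen, cut at about 15% in these data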;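 further: inhibitors block active-site labeling by the probe so polarization falls; 0% = PAD4 with probe and DMSO and 100% = probe without PAD4 enzyme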
Starred values were filed as active, the others as inactive; / = not tested or not shown. Sampled rows, rich in hits. Any-hit rate of the full collection: about 1.8%.

SMILES	PME-1 primary	PAD4 FP inh	Fam108B counter	LYPLA1 counter	GSTO1 inh	LYPLA2 inh	GSTO1 confirm	others
Cc1ccccc1NS(=O)(=O)c1ccc(OCC(=O)N2CCN(C)CC2)cc1	-5	-2	-5	-1	-9	-4	/
Nc1c(C(=O)NCc2ccco2)c2nc3ccccc3nc2n1Cc1ccccc1	6	-4	-2	-3	-2	-3	/
COC(=O)c1nc(-c2ccc3c(n2)C(=O)C(N)=C(OC)C3=O)c(N)c(-c2ccc(OC)c(OC)c2O)c1C	66*	-9	49*	2	79*	-2	88*	Fam108b inh conf=63*;Fam108b inh=0
CC(C)CCOC(=O)c1c(N)n(CC2CCCO2)c2nc3ccccc3nc12 (stereo not drawn)	3	1	0	-2	53*	4	-2
CC(C)C[C@H]1C(=O)N2CCCC2[C@]2(O)O[C@](NC(=O)[C@@H]3C=C4c5cccc6[nH]cc(c56)CC4N(C)C3)(C(C)C)C(=O)N12 (stereo partly drawn)	12	18*	19*	0	48*	4	/	Fam108b inh conf=17
Cc1ccc(S(=O)(=O)N2CN3CCN(C3)C2)cc1	4	0	3	1	2	4	/
O=C(O)C1Cc2ccccc2N2CCCC12 (stereo not drawn)	1	6	1	-1	21	1	/
COC(=O)C1=C(c2ccc(OC(F)(F)F)cc2)C[C@@H]2CC[C@H]1N2C(=O)NCCOc1ccc(OC)cc1	0	0	/	-1	/	-1	/
c1ccc(-c2[nH]c[n+](CC3CO3)c2-c2ccccc2)cc1 (stereo not drawn)	-3	3	-2	-10	76*	4	81*	GSTO1 ABPP inh=24
COC(=O)C1=C(c2cccc(Cl)c2)C[C@@H]2CC[C@H]1N2C(=O)N1CCCC1	3	2	/	2	/	1	/
CC(C)[C@H]1C(=O)N2CCC[C@H]2[C@]2(O)O[C@](NC(=O)[C@@H]3C=C4c5cccc6[nH]cc(c56)C[C@H]4N(C)C3)(C(C)C)C(=O)N12	9	29*	17	2	59*	6	5	PAD4 confirm=2
O=C(N/N=C/c1c(O)n(Cc2ccccc2)c(=O)[nH]c1=O)c1ccccc1O	1	-7	21*	-5	15	1	/	Fam108b inh conf=42*;Fam108b inh=0
CCOC(=O)C(NC(=O)CCl)(Nc1ccc(C(O)(C(=O)OCC)C(F)(F)F)cc1)C(F)(F)F (stereo not drawn)	4	0	-1	-2	53*	0	74*
O=C(NC1CCCCC1)Oc1cc2oc(=O)sc2cc1Cl	0	2	5	4	55*	0	13
CC(C)[C@H](NC(=O)N1C[C@H]2C[C@@H](C1)c1cccc(=O)n1C2)C(=O)Nc1ccccc1F	-9	-3	2	2	3	4	/
S=C=Nc1cccc(C2(N3CCCCC3)CCCCC2)c1	-3	2	2	-4	-2	-6	/
C#C[C@]1(O)[C@H](O)CC2C3CC[C@H]4C[C@@H](O)CC[C@]4(C)C3CC[C@@]21C (stereo partly drawn)	/	3	/	/	/	/	/
Cc1cc(=O)[nH]c(CCl)n1	3	-4	-1	1	67*	1	90*	GSTO1 ABPP inh=14
O=C(c1ccc2nc(-c3ccco3)c(-c3ccco3)nc2c1)N1CCC2(CC1)OCCO2	-6	38*	23*	-5	90*	2	16	Fam108b inh conf=9;PAD4 confirm=-5
O=c1[nH]c(=O)n(Cc2ccco2)c(O)c1C=NC1CCN(Cc2ccccc2)CC1	1	-4	5	3	3	-1	/
CC(C)(C)N1C(=O)NC(=O)/C(=C\c2ccc3c(c2)CCN3CCCCl)C1=O	-1	1	4	-5	38*	1	66*
CCOC(=O)c1cncn1[C@@H](C)c1ccccc1	-5	-2	-4	-2	2	1	/
O=[N+]([O-])c1cc(S(=O)(=O)c2ccc(O)c([N+](=O)[O-])c2)ccc1O	-1	-6	16	0	40*	7	49*
NP(=O)(OCC(F)(F)F)Oc1cccc2ccccc12 (stereo not drawn)	15	-4	-3	0	0	0	/
CCn1nc(-c2ccccc2)nc2c(=O)n(C)c(=O)nc1-2	42*	68*	65*	89*	90*	96*	92*	Fam108b inh conf=86*;Fam108b inh=0;PAD4 confirm=-4
Cc1cc(N=Nc2ccccc2C)ccc1N	8	-5	-1	1	-4	6	/
Cc1ccccc1NC(=S)NC(NC(=O)CF)C(Cl)(Cl)Cl (stereo not drawn)	9	0	-3	0	2	1	/
O=C(O)c1cccc2c1NC(C(=O)O)C1CC(Sc3ccccc3[N+](=O)[O-])C(Cl)C21 (stereo not drawn)	18	4	75*	12	39*	29*	-21	Fam108b inh conf=54*;Fam108b inh=0;LYPLA2 conf=12
CCCCn1c(N)c(C(=O)OCC2CCCO2)c2nc3ccccc3nc21 (stereo not drawn)	5	69*	10	-2	81*	-4	6	PAD4 confirm=-10
CNc1ccc2nc3ccccc3[n+](C)c2c1	116*	108*	102*	103*	101*	117*	62*	Fam108b inh conf=67*;Fam108b inh=15;LYPLA1 confirm=83*;LYPLA2 conf=94*;PAD4 confirm=92*

Screens as filed in PubChem.
